# Test results taken from the supplement of paper PMC9262897, “Low-cost anti-mycobacterial drug discovery using engineered E. coli” (Nature Communications, 2022).
# Counter-ions that a name gives are not always drawn. ± gives the standard deviation of the averaged measurements.
# System: E. coli TESEC Mtb Alr
# Test: growth (OD600 after 10 h); higher = more growth (less inhibition)
# Settings: arabinose 1000000 nM; compound 0.1 mM; raw OD600 reference: median of DMSO wells 0.193, cell-free background 0.041
# Protocol: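 TESEC Mtb Alr E. coli, or the Alr+ wild-type control, in 384-well plates with Prestwick library compounds at 0.1 mM and 1% DMSO, across arabinose induction levels of 1E3 to 1E7 nM. Growth is read as OD600 after 10 h at 37 °C in triplicate biological replicates.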
row,SMILES,growth
1,C=CCOc1ccccc1OCC(O)CNC(C)C (stereo not drawn) [Oxprenolol hydrochloride],0.208 ± 0.023
2,CCOc1ccc2c(c1)C(C)=CC(C)(C)N2 [Ethoxyquin],0.118 ± 0.0015
3,CC1Cc2ccccc2N1NC(=O)c1ccc(Cl)c(S(N)(=O)=O)c1 (stereo not drawn) [Indapamide],0.159 ± 0.0057
4,CCC(=O)OCC(=O)[C@@]1(OC(=O)CC)[C@H](C)C[C@H]2[C@H]3[C@H]([C@@H](O)C[C@@]21C)[C@@]1(C)C=CC(=O)C=C1C[C@H]3Cl [Alclometasone dipropionate],0.127 ± 0.022
5,Cc1scc2c1N(C(=O)CN1CCN(C)CC1)c1ccccc1NC2=O [Telenzepine dihydrochloride],0.162 ± 0.0049
6,O=C1CC[C@@H](C(=O)N2CSC[C@H]2C(=O)O)N1 [Pidotimod],0.217 ± 0.033
7,CCC1NC(=O)c2cc(S(N)(=O)=O)c(Cl)cc2N1 (stereo not drawn) [Quinethazone],0.199 ± 0.0047
8,CN1CCCN(C(c2ccccc2)c2ccc(Cl)cc2)CC1 (stereo not drawn) [Homochlorcyclizine dihydrochloride],0.0532 ± 0.00092
9,C1N2CN3CN1CN(C2)C3 [Methenamine],0.226 ± 0.0064
10,CC(C)(O/N=C(\C(=O)N[C@@H]1C(=O)N2C(C(=O)[O-])=C(C[n+]3ccccc3)CS[C@H]12)c1csc(N)n1)C(=O)O [Ceftazidime pentahydrate],0.0575 ± 0.00086
11,CC(C(O)c1ccc(O)cc1)N1CCC(Cc2ccccc2)CC1 (stereo not drawn) [Ifenprodil tartrate],0.143 ± 0.0037
12,CCN(CC)CCNC(=O)c1ccc(N)cc1 [Procainamide hydrochloride],0.192 ± 0.002
13,CC[C@H]1OC(=O)[C@H](C)[C@@H](O[C@H]2C[C@@](C)(OC)[C@@H](O)[C@H](C)O2)[C@H](C)[C@@H](O[C@@H]2O[C@H](C)C[C@H](N(C)C)[C@H]2O)[C@](C)(O)C[C@@H](C)CN(C)[C@H](C)[C@@H](O)[C@]1(C)O [Azithromycin],0.03993 ± 0.00025
